# IDE act = boosts human insulin-degrading enzyme activity in HEK cells | P14735 | FAbeta-B cleavage, fluorescence polarization; 0% vehicle, 100% cell-free pure enzyme wells | activation, % at 5.96 µM | 340,000 tested, 0.073% active | AID 493087;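 active = activation above the mean of all tested compounds plus 3 SD, set per screening campaign, cut at about 17% in these data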
# GLD-1 TGE inh = GLD-1-TGE RNA interaction inhibition (C. elegans); purified GLD-1 + fluorescein TGE RNA, fluorescence polarization; inhibition, % at 5.96 µM; Q17339; 320,000 tested, 0.44% active; AID 2280;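 active = percent inhibition above a per-plate cutoff, the plate mean of test compounds plus 3 SD, cut at about 30% in these data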;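 note: 0% = DMSO wells with GLD-1 and probe and 100% = wells lacking GLD-1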
# MEX-5 binding = C. elegans MEX-5 TCR-2 RNA binding activity | Q9XUB2 | MEX-5/FITC-TCR2 RNA binding, fluorescence polarization; stronger effect = lower value | activity score (negative = inhibition of binding), % at 10 µM | 300,000 tested, 0.38% active;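 active = inhibition past about -25% in most replicates, and total fluorescence under double the plate's negative control median, limit read from the data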;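 note: 0% = DMSO and -100% = 5 µM competing unlabeled TCR2 RNA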
# MCL1-BIM inh = MCL1-BIM-BH3 interaction inhibition (human) | Q07820 | GST-MCL1 / FITC-Bim-BH3 fluorescence polarization | 320,000 tested, 0.68% active | inhibition, % at 10.9 µM;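 active = inhibition above the mean inhibition of all tested compounds plus 3 SD, set per campaign, cut at about 40% in these data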;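 note: 0% = DMSO wells and 100% = unlabeled Bim-BH3 peptide control; higher means more loss of mP so more displacement of Bim peptide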
# Target sequence (Q07820 whole entry, looked up): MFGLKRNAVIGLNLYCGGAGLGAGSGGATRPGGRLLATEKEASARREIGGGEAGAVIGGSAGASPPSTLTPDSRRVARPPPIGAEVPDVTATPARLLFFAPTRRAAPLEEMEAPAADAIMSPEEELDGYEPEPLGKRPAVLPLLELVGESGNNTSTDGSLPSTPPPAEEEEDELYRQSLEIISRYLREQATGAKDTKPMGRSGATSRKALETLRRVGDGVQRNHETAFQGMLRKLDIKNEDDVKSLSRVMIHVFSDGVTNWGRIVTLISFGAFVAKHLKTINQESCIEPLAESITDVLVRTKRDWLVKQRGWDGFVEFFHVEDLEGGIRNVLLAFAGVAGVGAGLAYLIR
# BCLXL inh = Bcl-xL (human) inhibition | Q07817 | GST-Bcl-xL / FITC-Bim BH3 peptide fluorescence polarization | inhibition, % at 10.9 µM | 320,000 tested, 0.7% active | AID 2129;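 active = inhibition above the mean of all tested compounds plus 3 SD, cutoff set per campaign, cut at about 30% in these data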;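 note: 0% = DMSO wells and 100% = unlabeled Bim-BH3 peptide competitor; inhibitors lower millipolarization by displacing the labeled peptide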
# Target sequence (Q07817 whole entry, looked up): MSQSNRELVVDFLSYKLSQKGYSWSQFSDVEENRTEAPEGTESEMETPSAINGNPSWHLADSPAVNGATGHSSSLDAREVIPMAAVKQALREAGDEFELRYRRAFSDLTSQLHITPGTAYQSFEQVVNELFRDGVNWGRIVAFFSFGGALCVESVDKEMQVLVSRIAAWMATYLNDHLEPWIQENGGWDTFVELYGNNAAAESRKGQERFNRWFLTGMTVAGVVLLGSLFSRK
# IDE inh = cellular human IDE inhibition | P14735 | HEK cells, FAbetaB cleavage, fluorescence polarization | inhibition, % at 5.59 µM | 320,000 tested, 0.41% active | AID 434962;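 active = percent inhibition above the average of all tested compounds plus 3 SD, set per screening campaign, cut at about 16% in these data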;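 note: IDE supplied by intact live HEK cells; FP after avidin binding of uncleaved biotin substrate so inhibition keeps polarization high; 0% = DMSO wells and 100% = 60 µM reference IDE inhibitor Ii1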
# * = called active by the depositor; ? = inconclusive; . = no result given; + = active, no number. In the library only some 1.5% were active in any assay of this set; here they are far more common.
SMILES,IDE act,GLD-1 TGE inh,MEX-5 binding,MCL1-BIM inh,BCLXL inh,IDE inh
Cc1ccc(-c2nc3ccccc3c(=O)o2)cc1,-1,-5,-1,-8,-1,1
CC1CCN(c2nc3ccccc3nc2C(C#N)C(=O)NC2CCCCC2)CC1 (stereo not given),.,-3,-29*,-6,-1,0
Cn1c(C(C#N)C2=C(Cl)C(=O)N(c3ccccc3)C2=O)nc2ccccc21 (stereo not given),.,45*,.,42*,50*,6
COc1cc2c(cc1OC)-c1c(OC)c(OC)cc3ccnc(c13)C2=O,-6,2,-57*,17,13,3
Cc1[nH][nH]c(=O)c1/C=N/N1CCOCC1,6,6,-27*,-2,-1,3
O=C(NCC1CCCO1)C1CCN(S(=O)(=O)Cc2ccccc2)CC1 (stereo not given),0,151*,2,-1,2,5
O=C1N=c2ccccc2=C1c1sc(=O)[nH]c1O,.,-7,-13,12,10,-5
O=C1CCCC(=O)N1c1ccc(F)cc1,-5,9,3,4,6,1
O=C(Nc1cc(S(=O)(=O)N2CCOCC2)ccc1N1CCOCC1)c1ccccc1F,20*,3,.,-5,1,3
O=C(c1ccccc1)c1nc2ccccc2n(CCCn2c(=O)c(C(=O)c3ccccc3)nc3ccccc32)c1=O,1,-6,1,-6,-3,-1
COc1cc(S(=O)(=O)Nc2ccc3c(c2)C(=O)N(C)C3=O)ccc1NC(C)=O,-6,11,.,.,.,11
O=C1c2ccccc2-c2onc3ccc(N4CCCC4)c1c23,-4,.,?,.,.,.
CCOC(=O)N1CCN(c2cc(NCCC(=O)O)c3c4c(onc24)-c2ccccc2C3=O)CC1,5,23,.,33,43*,9
N#CC1(NC(=O)COC(=O)c2cc(O)c3ccccc3c2O)CCCCC1,-1,10,-5,40*,31*,4
Clc1ccc2[nH]c(-c3ccccc3)cc2c1,-7,4,-1,2,+,4
Cc1c(NC(=O)C(C)Oc2cccc(F)c2)c(=O)n(-c2ccccc2)n1C (stereo not given),3,-4,.,.,.,-4
COc1ccc(NC(=O)c2cc(S(=O)(=O)N3CCCCC3)c[nH]2)cc1,1,4,-3,7,7,4
COc1ccccc1N1CCN(S(=O)(=O)c2cn(C)c(=O)n(C)c2=O)CC1,6,-8,0,-7,47*,-2
COc1cccc(CC2(CO)CCN(S(=O)(=O)c3ccc(OC)cc3OC)CC2)c1,1,2,2,5,3,3
COc1ccc(OCCNc2cc(N3CCCCC3)ccc2[N+](=O)[O-])cc1,-1,8,1,4,3,5
CC1CCc2sc(C(=O)NN)cc2C1 (stereo not given),2,72*,-1,3,-1,1
CCCCNc1cc(Cl)nc(N)n1,-2,12,4,28,30*,-3
COCc1ccc(C(=O)NC2CCCN(Cc3ccccc3F)C2)o1 (stereo not given),-2,6,0,-9,36*,1
CN1c2ccccc2C(C)(C)C12C=Nc1c(ccc3ccccc13)O2 (stereo not given),0,9,5,43*,34*,-12
O=C(Nc1nc2c(s1)CN(Cc1ccccc1)CC2)c1cccc(S(=O)(=O)N2CCc3ccccc32)c1,-3,29,-22,61*,55*,-8
SMILES,IDE act,GLD-1 TGE inh,MEX-5 binding,MCL1-BIM inh,BCLXL inh,IDE inh
CCc1ccc(C(O)(CC(C)C)C(CN2CCOCC2)c2ccccc2)cc1 (stereo not given),-1,.,-2,.,.,.
O=C1NC(=O)N(Cc2ccccc2)C1=O,6,30,-1,53*,57*,3
CCN(CC)c1ccc(C=C2C(=O)OC(C)(C(C)(C)C)OC2=O)cc1 (stereo not given),3,-5,-69*,-38,-21,2
COc1cc2c(cc1OC)-c1cc3ccc4c(c3c[n+]1CC2)OCO4,2,40*,?,+,170*,9
COc1ccc(N/C=C\C(=O)c2ccc(Br)cc2)cc1OC,-3,-12,2,-28,-3,2
CCc1c(C)nc(SCC(=O)NNC(=O)c2ccco2)[nH]c1=O,3,2,-37*,8,4,-1
O=C(CN1C(=O)c2ccccc2C1=O)Nc1cc(C(=O)O)cc(C(=O)O)c1,-4,64*,-1,7,6,-1
CCCCn1nc(C(=O)N(CC)CC(=O)Nc2c(F)cccc2F)c2ccccc2c1=O,1,8,.,-1,2,7
O=C(O)C1Nc2c(O)cccc2C2C=CCC12 (stereo not given),3,3,.,90*,62*,5
Cc1ccccc1NS(=O)(=O)c1ccc(-c2ccc(=O)[nH]n2)o1,7,-3,-1,4,5,-7
Cc1ccc2nc3c(cc(C(N)=S)c(=N)n3CCCOC(C)C)c(=O)n2c1,2,12,-4,39,39*,5
COc1ccc2nc(SCC(=O)N3CCCCC3)c(C#N)cc2c1,1,4,-8,4,2,7
CCC(=O)N(Cc1cc(=O)[nH]c2ccccc12)c1ccc(OC)cc1,-2,-4,-1,-3,7,6
Cc1cccc(/C=C(\C#N)C(=O)Nc2ccccn2)c1,-1,25,-19,35,37*,5
C/C(=N\Nc1cc(N2CCOCC2)ncn1)c1ccc(O)cc1,6,0,-1,2,1,-8
CC(C)(C)c1cc[n+](-c2[nH]c(=O)sc2/C=N/N=C(\[O-])c2cccnc2)cc1,2,2,-1,-1,2,0
NS(=O)(=O)c1ccc(CNC(=O)c2cc(-c3ccccn3)nc3ccc(Cl)cc23)cc1,0,14,2,44*,41*,-3
O=CNC1(c2ccccc2)CCCCC1,4,.,.,.,.,.
O=C(CCC(=O)N(CC(=O)NC1CCCC1)Cc1ccc(F)cc1)Nc1nccs1,5,-3,0,1,0,1
N/C(=N\OC(=O)CSc1ccccc1)c1ccccn1,2,1,1,-4,3,-1
